Here are results for five molecules from PubChem BioAssay.

The source made the active and inactive calls. Unless noted, the rule behind the calls is not given here.

The subject of assay [1] is Wnt5a (protein binding on small-molecule microarray). As to the kind of experiment: small molecules binding Wnt5a protein – biophysical, small-molecule microarray, 635/667 nm fluorescence, primary screen (AID 1142).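 Note: fluorescence read at 667 nm with signal to noise per printed feature.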 The settings on record: 635 nm fluorescence, higher = more signal.
Assay [2] in a line: ATP-based viability of Huh7 replicon cells – cell-based, CellTiter-Glo luminescence, basal, 48 h, cytotoxicity control for HCV replication inhibitor project, primary screen (AID 1143).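 Note: Huh7 hepatoma cells carrying a hepatitis C replication reporter with no stimulus; test concentration not given here.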 As to conditions: higher = more signal, called active from +8 up or from −8 down. For orientation: A replicon is a self-replicating genome or part of one, used to study replication in cells.
Assay [3] can be described thus: Pseudomonas biofilm growth suppression – PAO1 strain, BacTiter-Glo luminescence, LB-PBS, primary screen (AID 1144). The settings on record: P. aeruginosa PAO1 biofilm, 12 h, higher = more signal.
Assay [4] is described as follows: basal CRE-LacZ reporter activity in PC12 – cell-based, unstimulated, primary screen (AID 1145). As to conditions: no forskolin, luminescence, 4.5 h, higher = more signal, called active from +8 up or from −8 down.
Assay [5] is described as follows: forskolin-driven CRE-LacZ activity in PC12 – cell-based, CRE-LacZ reporter, forskolin-stimulated, primary screen (AID 1146).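 Note: PC12 cells with 6xCRE LacZ reporter stimulated by forskolin 10 µM; beta-galactosidase reporter signal reflecting CREB driven transcription.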 As to conditions: luminescence, 4.5 h, higher = more signal, called active from +8 up or from −8 down.
The target of assay [6] is Streptavidin (Streptomyces avidinii) (UniProt P22629). The experiment in a line: compounds binding control protein streptavidin – biophysical, small-molecule microarray, 635/667 nm fluorescence, artefact control for SMM compound annotation, primary screen (AID 1147).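 Note: signal reflects streptavidin binding to arrayed compounds as a control protein.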 The settings on record: higher = more signal.
Sequence of Streptavidin (Streptomyces avidinii) (P22629 whole entry, looked up): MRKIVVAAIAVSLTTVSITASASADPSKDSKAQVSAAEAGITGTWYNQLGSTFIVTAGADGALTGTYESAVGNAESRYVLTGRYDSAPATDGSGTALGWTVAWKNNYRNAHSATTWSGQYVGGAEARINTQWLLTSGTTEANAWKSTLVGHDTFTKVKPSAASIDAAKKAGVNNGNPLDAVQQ
Assay [7] in a line: probe aInhba binding on compound microarray – biochemical, small-molecule microarray, 635/667 nm fluorescence, primary screen (AID 1148).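 Note: score merges 667nm spot fluorescence with signal-to-noise for antibody binding to printed compounds.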 As to conditions: higher = more signal.
Assay [8] has as its target Torsin-1A (Homo sapiens) (UniProt O14656). The experiment in a line: TOR1A wild-type binding on microarray – cell lysate, small-molecule microarray, lysate, 635/667 nm, primary screen (AID 1149). As to conditions: COS7 hTOR1A-WT lysate, 635 nm fluorescence, higher = more signal.
Assay [9] has the same target. As to the kind of experiment: torsin A mutant lysate binding on microarrays – cell lysate, small-molecule microarray, COS7 lysate, 635/667 nm fluorescence, primary screen (AID 1150).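 Note: score pools 667 nm emission and signal to noise measuring lysate protein binding.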 The settings on record: COS7 hTOR1A mutant lysate, 635 nm fluorescence, higher = more signal.
Assay [10] concerns Sonic hedgehog protein (Shh). As to the kind of experiment: Sonic hedgehog microarray binding compounds – biochemical, small-molecule microarray, 635/667 nm fluorescence, primary screen (AID 1151).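 Note: Shh protein binding to compounds spotted on small-molecule microarray slides; score combines spot fluorescence intensity with signal-to-noise across triplicate slides.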 As to conditions: 635 nm fluorescence, higher = more signal.
Assay [11] in a line: optical density shifts of acrAB sulA E. coli – strain DRC41, OD650, 48 h, E. coli filamentation inducer project, primary screen (AID 1152).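 Note: E. coli MC1000 strain DRC41 lacking acrAB efflux pump and sulA.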 The settings on record: higher = more signal, called active from +8 up or from −8 down.
Assay [12] can be described thus: probe aLefty1 binding on compound microarray – biochemical, small-molecule microarray, 635/667 nm fluorescence, primary screen (AID 1153).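 Note: score merges spot fluorescence with signal-to-noise ratio from the scanned slide images.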 As to conditions: higher = more signal.
A short description of assay [13]: plasmodial surface anion channel blockers, osmotic lysis – cell-based, P. falciparum Indochina, OD700, 1 h, primary screen (AID 1154). The settings on record: P. falciparum Indochina infected RBC osmotic lysis, higher = more signal, called active from +8 up or from −8 down.
Assay [14] is described as follows: plasmodial surface anion channel blockers, osmotic lysis – cell-based, P. falciparum Indochina, OD700, 2 h, primary screen (AID 1155).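 Note: lysis reports solute entry through the parasite surface anion channel PSAC.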 The settings on record: P. falciparum Indochina infected erythrocytes, higher = more signal, called active from +8 up or from −8 down.
The nature of assay [15]: changes in parasitized red cell lysis, either direction – P. falciparum Indochina, OD700, 3 h, PSAC antagonist project, primary screen (AID 1156). As to conditions: P. falciparum-infected erythrocytes, osmotic lysis, higher = more signal, called active from +8 up or from −8 down.
Assay [16] can be described thus: plasmodial surface anion channel blockers, osmotic lysis – cell-based, P. falciparum Indochina, OD700, 18 h, primary screen (AID 1157). The settings on record: P. falciparum Indochina infected erythrocytes, osmotic lysis OD700, 18 h; higher = more signal, called active from +8 up or from −8 down.
Assay [17] is described as follows: S6 kinase pathway phospho-S6 level changes – cell-based, A549, cytoblot, luminescence, serum-stimulated, primary screen (AID 1158).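 Note: serum-stimulated A549 lung adenocarcinoma cells; signal is phosphorylated S6 detected by cytoblot immunostaining with HRP secondary.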 The settings on record: 5 h, higher = more signal.
Assay [18] addresses NADPH oxidase 2 (Homo sapiens) (UniProt P04839). The experiment in a line: compounds shifting NOX2 Amplex Red fluorescence – cell-based, HEK293-NOX2, PMA-stimulated, NOX inhibitor project, primary screen (AID 1159). Note: test concentration not given here. As to conditions: 45 min, higher = more signal, called active from +8 up or from −8 down.
Assay [19] addresses NADPH oxidase 4 (Homo sapiens) (UniProt Q9NPH5). The experiment in a line: compounds shifting NOX4 Amplex Red fluorescence – cell-based, HEK293-NOX4, tetracycline-induced, NOX inhibitor project, primary screen (AID 1160). The settings on record: HEK293-NOX4, Amplex Red H2O2 fluorescence, 45 min; higher = more signal, called active from +8 up or from −8 down.
Assay [20] has as its target NADPH oxidase 5 (Homo sapiens) (UniProt Q96PH1). The experiment in a line: compounds shifting NOX5 Amplex Red fluorescence – cell-based, HEK293-NOX5, NOX inhibitor project, primary screen (AID 1161). As to conditions: HEK293-NOX5, ionomycin, 45 min, higher = more signal.

Sequence of NADPH oxidase 4 (Homo sapiens) (Q9NPH5 whole entry, looked up): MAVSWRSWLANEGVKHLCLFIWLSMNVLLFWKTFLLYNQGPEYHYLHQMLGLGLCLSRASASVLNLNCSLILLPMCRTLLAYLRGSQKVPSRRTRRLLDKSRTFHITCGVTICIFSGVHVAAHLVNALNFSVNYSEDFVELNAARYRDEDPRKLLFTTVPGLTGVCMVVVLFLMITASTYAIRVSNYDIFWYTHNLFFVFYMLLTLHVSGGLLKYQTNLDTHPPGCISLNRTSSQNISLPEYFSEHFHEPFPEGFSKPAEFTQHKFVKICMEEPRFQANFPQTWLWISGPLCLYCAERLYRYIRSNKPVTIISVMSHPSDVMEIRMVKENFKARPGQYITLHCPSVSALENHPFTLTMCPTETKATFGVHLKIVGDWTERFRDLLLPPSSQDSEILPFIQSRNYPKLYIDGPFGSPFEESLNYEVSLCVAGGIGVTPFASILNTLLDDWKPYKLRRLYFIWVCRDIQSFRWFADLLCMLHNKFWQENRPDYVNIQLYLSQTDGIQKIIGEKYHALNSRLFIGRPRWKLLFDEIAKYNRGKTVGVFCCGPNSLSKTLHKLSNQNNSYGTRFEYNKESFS
Sequence of NADPH oxidase 2 (Homo sapiens) (P04839 whole entry, looked up): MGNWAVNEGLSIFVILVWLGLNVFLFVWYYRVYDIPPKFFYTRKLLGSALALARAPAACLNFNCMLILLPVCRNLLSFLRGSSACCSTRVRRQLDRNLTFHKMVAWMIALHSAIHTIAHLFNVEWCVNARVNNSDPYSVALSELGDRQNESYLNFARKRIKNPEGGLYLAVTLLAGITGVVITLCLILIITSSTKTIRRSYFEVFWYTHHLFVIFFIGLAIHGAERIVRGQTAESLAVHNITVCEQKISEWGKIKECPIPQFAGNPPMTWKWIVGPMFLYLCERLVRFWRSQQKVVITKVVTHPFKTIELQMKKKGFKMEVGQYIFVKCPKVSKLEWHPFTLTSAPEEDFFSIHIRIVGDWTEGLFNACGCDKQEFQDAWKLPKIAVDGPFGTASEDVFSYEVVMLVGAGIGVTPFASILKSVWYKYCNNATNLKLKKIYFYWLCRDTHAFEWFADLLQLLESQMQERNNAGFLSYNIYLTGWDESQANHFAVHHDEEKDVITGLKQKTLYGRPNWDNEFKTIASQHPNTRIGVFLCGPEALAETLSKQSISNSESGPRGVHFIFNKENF
Sequence of NADPH oxidase 5 (Homo sapiens) (Q96PH1 whole entry, looked up): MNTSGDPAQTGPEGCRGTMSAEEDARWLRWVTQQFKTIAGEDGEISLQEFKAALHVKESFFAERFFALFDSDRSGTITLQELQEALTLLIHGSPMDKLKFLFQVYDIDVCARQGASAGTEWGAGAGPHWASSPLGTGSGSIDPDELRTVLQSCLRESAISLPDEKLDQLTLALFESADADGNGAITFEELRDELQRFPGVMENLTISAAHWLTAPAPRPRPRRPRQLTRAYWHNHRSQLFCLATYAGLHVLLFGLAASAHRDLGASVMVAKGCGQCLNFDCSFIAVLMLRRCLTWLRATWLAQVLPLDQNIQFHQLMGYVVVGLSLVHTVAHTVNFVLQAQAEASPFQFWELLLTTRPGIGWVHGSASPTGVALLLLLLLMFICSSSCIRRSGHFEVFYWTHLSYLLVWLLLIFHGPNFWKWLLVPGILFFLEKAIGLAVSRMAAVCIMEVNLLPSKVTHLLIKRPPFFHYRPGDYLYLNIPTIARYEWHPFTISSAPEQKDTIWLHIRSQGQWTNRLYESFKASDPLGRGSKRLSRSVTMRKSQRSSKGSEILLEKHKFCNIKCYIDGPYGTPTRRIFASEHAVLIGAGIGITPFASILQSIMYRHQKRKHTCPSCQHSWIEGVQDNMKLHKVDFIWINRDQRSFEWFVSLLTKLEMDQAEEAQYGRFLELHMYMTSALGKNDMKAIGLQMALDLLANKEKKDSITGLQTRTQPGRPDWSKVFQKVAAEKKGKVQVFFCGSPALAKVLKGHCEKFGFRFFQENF
Sequence of Torsin-1A (Homo sapiens) (O14656 whole entry, looked up): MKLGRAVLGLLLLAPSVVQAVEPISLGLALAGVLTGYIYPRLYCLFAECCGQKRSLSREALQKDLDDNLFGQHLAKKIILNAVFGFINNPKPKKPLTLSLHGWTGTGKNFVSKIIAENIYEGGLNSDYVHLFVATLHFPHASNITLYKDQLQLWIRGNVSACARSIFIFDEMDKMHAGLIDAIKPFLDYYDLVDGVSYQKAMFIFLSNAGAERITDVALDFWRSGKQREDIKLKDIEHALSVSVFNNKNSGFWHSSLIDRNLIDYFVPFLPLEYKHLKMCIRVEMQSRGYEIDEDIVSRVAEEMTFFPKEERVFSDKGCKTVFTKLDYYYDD

In the case of `O=C1O[C@@H](c2ccccc2)[C@@H](c2ccccc2)N2[C@@H](c3ccc(OCCO)cc3)[C@]3(C(=O)Nc4ccc(C#CCCO)cc43)[C@@H](C(=O)N3CCN(c4ncccn4)CC3)[C@H]12`, the composite z-score turned out to be 0.544 in [1]; 0.509 in [6]; 0.0403 in assay [7]; 0.376 with Torsin-1A (Homo sapiens) [8]; 0.5 with Torsin-1A (Homo sapiens) [9]; 1.93 in assay [10]. In addition, in assay [12], the composite z-score is 0.242. In addition, the z-score is -0.284 (inactive) in assay [2]; -0.132 (inactive) in assay [3]; 0.478 (inactive) in assay [4]; 0.0989 (inactive) in assay [5]; 0.533 (inactive) in assay [11]; 3.54 (inactive) in assay [13]. The z-score in [14] is 1.71 (inactive); in [15], -1.56 (inactive); in [16], 0.664 (inactive); in [17], -0.436; in [18] it was 2 (inactive); in assay [19], 0.677 (inactive). Also, in assay [20], the z-score worked out at 0.589.
With `[N-]=[N+]=NCc1ccccc1C[C@]1(C(=O)N2CCCCC2)N=C(c2ccc(OCCCO)cc2)O[C@H]1c1ccccc1CN=[N+]=[N-]`, the composite z-score in assay [1] is 0.129; in assay [6] it was 0.995; in [7], 0.233; in the assay with Torsin-1A (Homo sapiens) [8] it was 0.064; with Torsin-1A (Homo sapiens) [9], 0.741; in [10], -0.0292. The composite z-score in assay [12] came out at 0.42. Further, the z-score in [2] is -4.48 (inactive); in assay [3], 0.447 (inactive); in [4] it was 1.88 (inactive); in assay [5], 0.102 (inactive); in assay [11], -0.481 (inactive); in [13] it was 16.1 (active). The z-score in assay [14] is 3.02 (inactive); in [15], 2.16 (inactive); in assay [16], 1.16 (inactive); in assay [17] it was -0.574; in assay [18], 0.545 (inactive); in [19] it was -0.692 (inactive). In addition, in assay [20], the z-score is -0.824.
As to `CCOC(=O)C1=C[C@@H](c2ccccc2)N(S(=O)(=O)c2ccc(C)cc2)[C@H]1c1ccc(F)cc1`, the composite z-score in [1] came to 0.0679; in assay [6], 0.95; in [7] it was 0.225; with Torsin-1A (Homo sapiens) [8] it was 0.347; with Torsin-1A (Homo sapiens) [9], 0.431; in [10], 0.488. Moreover, the composite z-score in assay [12] amounted to 0.275. Moreover, the z-score in [2] was -3.77 (inactive); in assay [3], 0.449 (inactive); in assay [4] it was -0.826 (inactive); in assay [5], -0.552 (inactive); in assay [11], -1.15 (inactive); in assay [13], 1.66 (inactive). Besides, the z-score in assay [14] was 1.42 (inactive); in assay [15], -0.101 (inactive); in assay [16] it was 1 (inactive); in assay [17], -0.217; in [18], 0.108 (inactive); in assay [19], 0.814 (inactive). Further, the z-score in assay [20] was -0.291.
For the molecule `COCCOC(=O)N1C(=O)[C@@]2(c3cc(C#CCCO)ccc31)[C@H](c1ccc(OCCO)cc1)N1[C@H](c3ccccc3)[C@H](c3ccccc3)OC(=O)[C@H]1[C@@H]2C(=O)NC[C@H](O)c1ccccc1`, the composite z-score in assay [1] came out at 0.619; in assay [6], 0.427; in assay [7] it was 0.0183; with Torsin-1A (Homo sapiens) [8], 0.703; with Torsin-1A (Homo sapiens) [9], 1.16; in assay [10], 1.7. In addition, the composite z-score in assay [12] is -0.0054. Also, the z-score in assay [2] was -2.79 (inactive); in assay [3], -0.668 (inactive); in assay [4] it was -1.42 (inactive); in assay [5], -0.137 (inactive); in [11], 1.04 (inactive); in [13], 2.48 (inactive). The z-score in assay [14] was 1.1 (inactive); in assay [15], 0.68 (inactive); in assay [16] it was 0.678 (inactive); in [17] it was 0.75; in assay [18] it was 2.04 (inactive); in assay [19], 0.385 (inactive). Besides, in assay [20], the z-score was determined as 0.419.
In the case of `CC[C@H]1C2=C3C(CC[C@H]4C(OC)OC[C@](C)([C@@H]34)N(C(=O)OC(C)(C)C)C2)C(CO)C1CO` (stereo not given in full), the composite z-score was 0.647 in assay [1]; 3.17 in [6]; 0.34 in assay [7]; 0.295 with Torsin-1A (Homo sapiens) [8]; 1.87 with Torsin-1A (Homo sapiens) [9]; -0.623 in [10]. Moreover, the composite z-score in assay [12] worked out at 0.631. Moreover, the z-score in [2] is -1.06 (inactive); in assay [3], 1.01 (inactive); in assay [4], -0.182 (inactive); in assay [5] it was 0.385 (inactive); in assay [11] it was -0.36 (inactive); in assay [13], -0.51 (inactive). The z-score was -0.909 (inactive) in [14]; -0.337 (inactive) in [15]; -2.25 (inactive) in assay [16]; 1.59 in assay [17]; -0.108 (inactive) in [18]; -0.269 (inactive) in assay [19]. Besides, the z-score in assay [20] was -2.77.
